DT40 TDP1 no CPT: qHTS for Inhibitors of human tyrosyl-DNA phosphodiesterase 1 (TDP1): qHTS in cells in absence of CPT. DT40 Tdp1-/- hTDP1 cells, no CPT, ATP luminescence, 48 h. Potency, µM (top dose mostly 46.2 µM), for inactives: at the top dose activity change, negative = growth inhibition, actives largely listed as inhibitors. actives 15% (n = 420,000); also: % is scaled to controls: 0 for no effect and ±100 for the full control effect; nearly all actives have a fitted effect of over 55% in size
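Readout: luminescence from CellTiter-Glo after 30 min in the dark at RT. Cells: DT40 Tdp1-/- with stable hTDP1, 400/well. Exposure: compounds alone, ≥48 hr, 37 °C.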
S2 tox: reduces viability in counter-screen for ATXN expression inhibitors | S2 cells (HEK-293 line with an ATXN2-luciferase reporter) viability, CellTiter-Fluor protease fluorescence, 24 h | Potency, µM (highest dose often 56.7 µM), hits mostly cytotoxic | actives 0.49% (n = 400,000); also: nearly all actives have a fitted effect of over 40% in size
ATXN2 expr inh: inhibitors of ATXN2 expression; AID 1745845; Potency, µM (titrated, usually from 57 µM), without a hit: at the highest dose activity change, negative = inhibition, most hits filed as inhibitors; HEK-293 ATXN2-luciferase reporter, luminescence, 24 h; actives 0.72% (n = 360,000); also: % is scaled to controls: 0 for no effect and ±100 for the full control effect; nearly all actives have a fitted effect of over 55% in size
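qHTS (up to 57 uM final) was run with 24 h compound exposure of reporter cells at 37 °C. Each well was multiplexed: SteadyGlo luminescence measured ATXN2-luciferase expression after a fluorogenic Gly-Phe-AFC viability readout (25 uM final).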
TDP1 cell CPT: growth inhibition of DT40 Tdp1-/-;hTDP1 cells with camptothecin (screen for TDP1 inhibitors) | chicken DT40 Tdp1-/-;hTDP1 cells + 20 nM CPT, ATP luminescence, 48 h | Potency, µM (highest dose often 46.2 µM), inactives show at the top dose activity change, negative = growth inhibition, most hits filed as inhibitors | actives 12% (n = 420,000) | AID 686979; also: % is scaled to controls: 0 for no effect and ±100 for the full control effect; nearly all actives have a fitted effect of over 55% in size
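Chicken DT40 Tdp1-/- cells complemented with human TDP1, 400 cells/well, exposed to compounds plus 20 nM camptothecin for at least 48 h at 37 C; viability read as ATP content by CellTiter-Glo luminescence.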
TGFb SMAD3 inh: blocks TGF-b signaling; HepG2 CAGA-GFP TGF-b/SMAD3 reporter, GFP fluorescence, 18 h; TGF-beta stimulated, 500 pg/mL final; Potency, µM (highest dose often 46.1 µM), inactives show at the top dose activity, negative = inhibition, actives largely listed as inhibitors; actives 1.2% (n = 410,000); AID 588855; also: % is scaled to controls: 0 for no effect and ±100 for the full control effect; nearly all actives have a fitted effect of over 65% in size
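Inhibition was scored as loss of TGF-beta-induced (500 pg/mL final, 18 hours, 37 degrees C) GFP in HEPG2 cells carrying a CAGA-GFP reporter, in DMEM with 1% FBS. Well GFP was summed per cell; Activity was normalised to unstimulated and stimulated DMSO wells, then concentration-response fitting.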
HepG2 viability: kills HepG2 cells in TGF-b inhibitor counter-screen; actives 0.76% (n = 410,000); AID 588856; Potency, µM (doses to about 46.1 µM), for the others: top-dose activity change, negative = cytotoxicity, usual class: cytotoxic; HepG2 CAGA-GFP viability, ATP luminescence, 18 h
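HepG2 CAGA-GFP cells (1000/well, DMEM with 1% FBS) received compound, then TGF-beta at 500 pg/mL final, and were incubated 18 hours at 37 degrees C. Viability was read by CellTiter-Glo luminescence. Media-only wells were set as complete cell-killing and DMSO as no toxicity.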
Numbers without * were called inactive; i = inactive; ? = inconclusive; · = not tested or not shown; ! = not active in a repeat. Shown are actives, neighbours in structure and some others; about 17% of the full set was active somewhere. Calls follow the shape of the dose curve; as a rule, active = well fitted curve in the direction sought with a large enough effect; inconclusive = small, poorly fitted or top-dose-only effect, or another doubt; inactive = no such curve, though single readings can be large; an effect the other way counts as inactive or inconclusive. Potency is read from the fitted curve at half-maximal effect.

SMILES	DT40 TDP1 no CPT	S2 tox	ATXN2 expr inh	TDP1 cell CPT	TGFb SMAD3 inh	HepG2 viability
O=C(C=C(C(=O)c1ccccc1)c1ccccc1)c1ccccc1	20.6µM*	i	-1.0%	23.1µM*	-0.5%	-3.1%
N#Cc1ccc(OCC(O)CS(=O)(=O)c2ccccc2)cc1 (stereo not given)	-22.0%	i	-13.9%	1.7%	5.7%	-3.3%
CN(C)c1ccc(-n2cccc2/C=C/[N+](=O)[O-])cc1	4.11µM*	29.9µM*	?	16.4µM*	11.5%	-3.2%
Cc1cccc(NC(=O)c2nc[nH]c2C(=O)Nc2ccccc2[N+](=O)[O-])c1	2.91µM*	?	·	6.51µM*	-3.4%	-7.3%
CSc1ccc(C(=O)C2CCCN(C(=O)c3ccc4c(c3)OCO4)C2)cc1 (stereo not given)	?	i	-25.5%	?	-2.6%	2.5%
CN(C(=O)c1cc2ccccc2o1)c1c(N)n(Cc2ccccc2)c(=O)[nH]c1=O	-1.2%	i	2.7%	?	-14.9%	-10.5%
O=C(Nc1ccc(S(=O)(=O)N2CCOCC2)cc1)C1CCN(S(=O)(=O)c2ccccc2)CC1	16.4µM*	i	-4.2%	?	-13.6%	-11.3%
CCOc1cc(C)c(Cl)cc1S(=O)(=O)N(C)C	?	i	-7.2%	?	3.2%	-18.0%
C#CCOCCOCCOCCNc1nc(N2CCN(C(=O)CCCCCCCCCCNC(=O)Cn3cc(C[C@@H](C)O)nn3)CC2)nc(N2CCN(C(=O)CCCCCCCCCCNC(=O)Cn3cc(C[C@@H](C)O)nn3)CC2)n1	9.2µM*	?	?	6.51µM*	3.0%	-7.9%
O=C1/C(=C\c2ccc(O)c(O)c2)SC(=S)N1Cc1ccccc1	18.4µM*	28.2µM*	?	20.6µM*	?	-75.2%
O=C(Nc1ccc(F)c(F)c1)c1cnn2c1NC(=C1CC1)C=C2C(F)F	-17.9%	·	·	16.1%	·	·
COc1ccc(-c2nc(-c3ccccn3)no2)cc1	?	i	?	14.6µM*	-1.1%	3.55µM*
COc1ccccc1C(=O)Nc1cccc(OCc2cc(=O)n3c(C)csc3n2)c1	23.1µM*	i	-15.5%	16.4µM*	?	-23.7%
Cc1cccc(C(=O)NNC(=O)c2ccc3ccccc3c2)c1	6.2%	?	4.5%	-5.8%	-0.6%	-12.1%
CSc1ccc(S(=O)(=O)N2CCC(C(=O)NC3CC3)CC2)cc1	-18.8%	i	0.1%	-20.7%	-3.6%	0.4%
Cc1c(NC(=O)COC(=O)c2ccc(Br)o2)c(=O)n(-c2ccccc2)n1C	?	i	-14.6%	-16.1%	-2.5%	-9.8%
O=C(Cc1ccccc1)NNS(=O)(=O)c1ccccc1[N+](=O)[O-]	21.6%	i	-2.1%	-3.5%	14.5%	4.9%
Cc1ccccc1OCC(=O)NC(=S)Nc1ccc2c3c(cccc13)CC2	18.4µM*	i	-33.5%	18.4µM*	0.0%	12.6µM*
Cc1cc(NC(=O)/C=C/c2ccccc2)c(C(C)C)cc1O	-13.5%	i	·	-22.1%	-8.6%	-17.4%
CC(C(=O)NCCSCc1cccc(Cl)c1)N(c1ccccc1)S(C)(=O)=O (stereo not given)	13µM*!	i	23.9%	20.6µM*!	12.8%	-1.1%
COc1ccc(Nc2c3ccccc3nc3ccccc23)cc1	?	i	?	?	?	-36.4%
CC1Cc2cc(S(=O)(=O)N3CCN(c4ccc(Cl)cc4)CC3)ccc2N1C(=O)C1CC1 (stereo not given)	13µM*	i	?	16.4µM*	?	-4.8%
Cc1sc2ncnc(Sc3nnnn3-c3ccccc3)c2c1C	7.08µM*	31.6µM*	15.8µM*	5.8µM*	12.6µM*!	10µM*!
O=C(NCc1ccco1)c1ccc2c(c1)N(Cc1c(F)cccc1Cl)C(=O)c1ccccc1S2	16.4µM*	i	9.9%	?	?	-1.9%
Cc1[nH]c(=O)c(C#N)cc1-c1ccncc1	0.0596µM*!	i	0.0%	?	-1.2%	-22.9%
